PubChem BioAssay AID623868 (Vanderbilt High Throughput Screening Facility, 2012)
Among all 2,100 compounds or so, about 760 (36%) were called active.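 How the source made its calls: active means thallium-flux fluorescence traces judged by eye to show enhanced or reduced glutamate response, manual score 1 or -1, so both directions (some results past the limit were not filed as active); inactive means the rest, including fluorescent or raised-baseline compounds.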 Not all results are given here.

Test: non-GIRK thallium flux modulation in mGlu8 cells, confirmation, counter-screen for GIRK activator project, cell-based, HEK-293 rmGlu8, no GIRK (AID 623868);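 further: extra codes mark interference with 3 for fluorescent and 4 for baseline rise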
Settings: thallium flux fluorescence, at 10 µM, actives lie on both sides, codes: 1 enhancer, -1 blocker, 0 none, thallium stimulus containing EC20 glutamate
For CC1Oc2ccccc2C=C1/C=N/NC(=O)c1ccccc1 (configuration not stated), the manual score was 0 (inactive).
For O=[n+]1c2c(n([O-])c3cc(F)c(N4CCCC4)cc31)CCCC2, the manual score was 3 (inactive).
In the case of CCOc1ccccc1Nc1nnc(Cc2ccccc2Cl)c(=O)[nH]1, the manual score is reported as 0 (inactive).
For COc1ccc(C(=O)Nc2ccc(Oc3ncnc4sc(-c5ccccc5)cc34)cc2)cc1OC, the manual score was 0 (inactive).
For CC1CCc2nn(CC(=O)N3CCN(C(=O)c4ccco4)CC3)cc2C1 (configuration not stated), the manual score was 0 (inactive).
With CCCCc1ccc(NC(=S)Nc2ccc(Cl)c(S(=O)(=O)N(C)C)c2)cc1 the manual score was 0 (inactive).
For CC(C)(C)CC(=O)Nc1ccc(C(N)=O)cc1, the manual score was 0 (inactive).
With Cc1cc(C(=O)CSc2n[nH]c(N)n2)c(C)n1-c1cc(F)ccc1F the manual score was 0 (inactive).
With CCN(CC)CCN1C(=O)c2oc3ccccc3c(=O)c2C1c1ccccc1 (configuration not stated) the manual score was 0.5 (inactive).
With CCOc1ccccc1N1CCN(S(=O)(=O)c2cccs2)CC1 the manual score was 0 (inactive).
With O=c1c2ccccc2c(C=NCc2ccccn2)c(O)n1-c1ccccc1 the manual score was 0 (inactive).
With Cc1ccc(OCC(=O)NC(=S)Nc2cccc(C)n2)cc1 the manual score was 1 (active).
For COc1ccc(C(=O)NC(=S)N(Cc2ccccc2)Cc2ccccc2)cc1, the manual score was 1 (active).
With CCOc1ccc(NC(=O)Nc2cccs2)cc1 the manual score was 0 (inactive).
For Cc1cc(O)c(C(C[N+](=O)[O-])c2ccc(Cl)cc2Cl)c(=O)o1 (configuration not stated), the manual score was 0 (inactive).
In the case of CCc1cccc(NC(=O)NC2CCCCC2)c1, the manual score is reported as -0.5 (inactive).
In the case of Oc1oc(-c2cccc3ccccc23)nc1/C=N/c1nccs1, the manual score is reported as 1 (active).
In the case of Cc1cccc(NC(=O)NC(=S)NC(=O)c2ccccc2)c1, the manual score is reported as 1 (active).
With Cc1oc(-c2ccccc2)nc1CS(=O)CC(=O)O (configuration not stated) the manual score was 1 (active).
In the case of O=C(Nc1nnc(-c2ccco2)o1)c1ccc2ccccc2c1, the manual score is reported as 1 (active).
For O=C(CN1C(=O)/C(=C/c2ccccc2F)Oc2ccccc21)N1CCN(c2ccccn2)CC1, the manual score was 0 (inactive).
In the case of CN(C)S(=O)(=O)c1cccc(NC(=S)Nc2ccc(Cl)cc2Cl)c1, the manual score is reported as 1 (active).
In the case of COC(=O)c1ccc(NC(=O)CSc2nnc(COc3ccccc3)n2C)cc1, the manual score is reported as 3 (inactive).
With O=C(c1ccccc1Oc1ccccc1)N1CCN(c2ccccc2)CC1 the manual score was 0 (inactive).
In the case of CC(C)(C)C1CCc2[nH]nc(C(=O)O)c2C1 (configuration not stated), the manual score is reported as -1 (active).
For C/C(CC(C)(C)C1CCCCC1)=N\NC(N)=S, the manual score was 0 (inactive).
With CCC(Sc1ccc2nnc(-c3ccc(F)cc3)n2n1)C(=O)OC (configuration not stated) the manual score was -1 (active).
In the case of COc1cc(NC(=O)CSc2nccc(C)n2)c(C)cc1[N+](=O)[O-], the manual score is reported as 0 (inactive).
In the case of O=C(CCCc1nc(-c2ccc(Cl)cc2)no1)Nc1cccnc1, the manual score is reported as 0 (inactive).
With Cc1oc(-c2cccc(Cl)c2)nc1CN1CCCC(C(=O)NCc2ccco2)C1 (configuration not stated) the manual score was -1 (active).
For CCn1c(=S)[nH]c2cc(C(=O)OC)ccc2c1=O, the manual score was 1 (active).
For CCCCCC/C(C)=C1/SC(=S)NC1=O, the manual score was 1 (active).
For C=CCNC(=S)Nc1sc2c(c1C(=O)OCC)CC(C)(CC)OC2 (configuration not stated), the manual score was 1 (active).
With CCCn1c(=N)n(CCOc2ccc(OC)cc2)c2ccccc21 the manual score was 0 (inactive).
For Cc1ccccc1NC(=S)NC(=O)c1cc(-c2ccccc2)nc2ccccc12, the manual score was 1 (active).
With CC(C)CNC(=S)NC(=O)c1ccccc1Cl the manual score was 1 (active).
With CCNc1ccc2noc3c2c1C(=O)c1ccccc1-3 the manual score was 0 (inactive).
For O=C(NCc1ccc2c(c1)OCO2)C1CCN(Cc2cnn(-c3ccccc3)c2-n2cccc2)CC1, the manual score was 0 (inactive).
With O=C(Nc1ncc(Br)s1)C(Cc1ccccc1)n1cccc1 (configuration not stated) the manual score was 1 (active).
With CCCCn1c(-c2csc(C(C)C)c2)n[nH]c1=S the manual score was 1 (active).
For COc1ccc(C(OC(=O)c2cccs2)C(=O)NCC2CCCO2)cc1 (configuration not stated), the manual score was 0 (inactive).
For CC(C)(C)c1ccc(OCCON2C(=O)CCC2=O)c(Cl)c1, the manual score was 0 (inactive).
In the case of S=C1Nc2ccccc2Sc2ccc(Cl)cc21, the manual score is reported as 0 (inactive).
With COc1ccc(Nc2nnc(Cc3ccccc3)c(=O)[nH]2)c(OC)c1 the manual score was 0 (inactive).
With COc1cccc(NC(=O)C(Sc2nc3ccccc3c(=O)n2CC(C)C)c2ccccc2)c1 (configuration not stated) the manual score was 1 (active).
For COC(=O)c1sc(NC(=S)NC(=O)c2ccccc2)nc1C, the manual score was 1 (active).
In the case of O=c1[nH]c(SCc2ccccc2Cl)nc2c1CCCC2, the manual score is reported as 0 (inactive).
For Cc1cc(/C=c2/sc3nc4ccccc4n3c2=O)c(C)n1-c1ccccn1, the manual score was 0 (inactive).
In the case of Cn1c(C(=O)OC(C(=O)NC2CCCCC2)c2ccncc2)cc2sccc21 (configuration not stated), the manual score is reported as 0 (inactive).
In the case of CC(C)OCCCNC(=O)c1cccc(NC(=O)c2ccccc2)c1, the manual score is reported as 0 (inactive).
For CC(C)NC(=S)NC(=O)c1ccc(Cl)cc1Cl, the manual score was 1 (active).
For CC(NC(=O)c1ccccc1NC(=O)CSc1nnnn1C)c1ccccc1 (configuration not stated), the manual score was 0 (inactive).
With COC(=O)c1ccc(N2C(=O)CC(Sc3n[nH]c(C)n3)C2=O)cc1 (configuration not stated) the manual score was 0 (inactive).
With CCC1CCCCN1CCCn1c(=S)[nH]c2ccccc2c1=O (configuration not stated) the manual score was 1 (active).
With O=C(CCCc1nc(-c2ccc(Cl)cc2)no1)N1CCOCC1 the manual score was 0 (inactive).
In the case of Cc1cnc(NC(=O)CSc2nc3ccccc3c(=O)[nH]2)s1, the manual score is reported as 0 (inactive).
For C/C(=N\NC(=O)c1ccccc1O)c1ccc(Br)s1, the manual score was 1 (active).
For CCOc1ccccc1N1CCN(C(=O)c2cc3c(s2)CCC3)CC1, the manual score was -1 (active).
For COc1ccc(OC)c(Nc2ncnc3c2cnn3-c2cccc(C)c2)c1, the manual score was 0 (inactive).
In the case of COc1ccc(C(=O)NC(=S)NC(C)C)cc1Br, the manual score is reported as 0.5 (inactive).
For C=CCOc1cccc(C2C(C(=O)c3ccc(C)o3)=C(O)C(=O)N2c2nccs2)c1 (configuration not stated), the manual score was 3 (inactive).
For CSc1cccc(NC(=O)COc2ccccc2)c1, the manual score was 0 (inactive).
In the case of COc1cccc(N(CC(=O)NCc2cccnc2)S(C)(=O)=O)c1, the manual score is reported as 0 (inactive).
For O=C(/C=C/c1ccccc1)c1cc(Br)ccc(=O)c1O, the manual score was 1 (active).
For CCc1ccc(NCc2cc3c(C)nn(-c4ccccc4)c3[nH]c2=O)cc1, the manual score was 0 (inactive).
For Cn1c(NC(=O)Cc2ccc(F)cc2)cc(=O)n(C)c1=O, the manual score was 0 (inactive).
In the case of O=C(NC(=S)N1CCCc2ccccc21)c1ccc([N+](=O)[O-])cc1, the manual score is reported as 1 (active).
In the case of CC(=O)Nc1cccc2c1C(=O)N(c1cccc(C)c1)C2=O, the manual score is reported as 0 (inactive).
In the case of COc1ccc(C(=O)N2C(=S)NC(=O)/C2=C\c2ccc(C)cc2)cc1, the manual score is reported as 0.5 (inactive).
For O=C(NNC(=O)c1cc(-c2ccccc2)n(-c2ccccc2)n1)c1cccc([N+](=O)[O-])c1, the manual score was 1 (active).
With CSc1nc2ccccc2cc1/C=C(\C#N)c1cccc(C)c1 the manual score was 0 (inactive).
For CC(C)n1c(NCc2c[nH]c3ccccc23)nc2ccccc21, the manual score was 0 (inactive).
In the case of FC(F)(F)c1cccc(NC(=S)NC2CCCC2)c1, the manual score is reported as 0 (inactive).
For O=C(NN=C1c2ccccc2-c2ccccc21)c1cccc(Br)c1, the manual score was 1 (active).
With Cc1ccc(C)c(OCC(=O)Nc2nc3ccc([N+](=O)[O-])cc3s2)c1C the manual score was 0 (inactive).
In the case of S=C(N/N=C/c1ccccc1)N1CCOCC1, the manual score is reported as 1 (active).
In the case of Cc1ccc(C)c(N2CCN(C(=O)CCCOc3cc(=O)n(C)c4ccccc34)CC2)c1, the manual score is reported as 0 (inactive).
For Cc1c(C2Nc3ccccc3NC3=C2C(=O)CC(C)(C)C3)cnn1C (configuration not stated), the manual score was 0 (inactive).
For CCn1c(=O)c(C(=O)NCCCO)c(O)c2ccccc21, the manual score was 0 (inactive).
In the case of Cc1ccc(-c2cn(-c3ccccc3)c(SCC(=O)NC3CCS(=O)(=O)C3)n2)cc1C (configuration not stated), the manual score is reported as 1 (active).
With COc1ccc(-c2c3c([nH]c(=S)c2C#N)CCC3)cc1 the manual score was 1 (active).
In the case of CCOC(=O)c1c(C)[nH]c2c1cc(O)c1ccccc12, the manual score is reported as 0 (inactive).
For COc1ccc(-c2nc(C#N)c(NCCCN(C)C)o2)cc1OC, the manual score was 0 (inactive).
For NC(=O)Nc1cccc2ccccc12, the manual score was 0 (inactive).
With CCCCCNc1nc(-c2ccccc2)cs1 the manual score was 0 (inactive).
In the case of Cc1ccc(N2C=Nc3ccc(C)c4nc(C)cc2c34)cc1, the manual score is reported as -1 (active).
For O=c1c2ccccc2nc(SCc2cn3ccsc3n2)n1-c1ccc(F)cc1, the manual score was -1 (active).
In the case of Cc1ccsc1/C=N/NC(=O)c1sccc1C, the manual score is reported as 1 (active).
With Cc1cccc(NC(=S)NC(=O)CCc2ccccc2)c1 the manual score was 1 (active).
In the case of CN1/C(=C\C=C2/C(=O)Oc3ccccc3C2=O)C(C)(C)c2ccccc21, the manual score is reported as 3 (inactive).
In the case of O=C(Nc1nnc(-c2ccc3c(c2)CCCC3)o1)C1COc2ccccc2O1 (configuration not stated), the manual score is reported as 1 (active).
For O=C(NC(=S)N1CCc2ccccc21)c1ccccc1, the manual score was 1 (active).
In the case of O=C(NC(=S)Nc1ccc(N2CCCCC2)cc1)c1cccs1, the manual score is reported as 1 (active).
For CCN(CC)c1nc(C)nc2c1cnn2CCc1ccccc1, the manual score was 0 (inactive).
With O=C(NNS(=O)(=O)c1cc(Cl)cc(Cl)c1)c1sccc1-n1cccc1 the manual score was 0 (inactive).
With O=C(NC(=S)Nc1ccccc1N1CCCC1)c1ccccc1[N+](=O)[O-] the manual score was 1 (active).
For COc1cccc(OCCc2c(C)n[nH]c2C)c1, the manual score was 0 (inactive).
For CCCC(=O)Nc1ccc(NC(=O)C23CC4CC(CC(C4)C2)C3)cn1, the manual score was 0 (inactive).
For CCCCn1c(CN(Cc2ccccc2)Cc2ccccc2)nc2c1c(=O)n(C)c(=O)n2C, the manual score was 0 (inactive).
With CCN1CCN(CCCOc2ccc(-c3ccccc3)cc2)CC1 the manual score was 0 (inactive).
With N#Cc1c(N)nc(SCc2ccccc2)c(C#N)c1-c1ccco1 the manual score was 0 (inactive).
With Cc1cc(Cl)ccc1OCC(=O)Nc1ccccc1N1CCOCC1 the manual score was 0 (inactive).
In the case of CCOc1ccc(-c2nc(-c3ccc(OC)cc3)no2)cc1OCC, the manual score is reported as 0 (inactive).
For Cc1ccc(-c2n[nH]c(=S)n2/N=C/c2ccc(C)s2)cc1, the manual score was 1 (active).
For Cc1cccc(OCC(=O)NC(=S)N2CCCc3ccccc32)c1, the manual score was 1 (active).
With CCOC(=O)c1cc(-c2ccc(Cl)cc2)nc2c1c(C)nn2CCC#N the manual score was 0 (inactive).
For S=c1[nH]nc(CSc2nc3ccccc3s2)n1C1CCCCC1, the manual score was 1 (active).
With COc1ccc(-c2nnc(Nc3nc4c(OC)cccc4s3)o2)cc1 the manual score was 1 (active).
With CCCCn1c(O)c(N=Nc2ccccn2)c2ccccc21 the manual score was 1 (active).
With Cc1cc(NC(=O)c2ccco2)ccc1NC(=O)Cc1cccs1 the manual score was 0 (inactive).
With CCOc1ccc(NC(=O)Cn2nnc(-c3ccccc3F)n2)cc1 the manual score was 0 (inactive).
For CCOC(=O)N1CCN(C(=O)CSc2ncnc3ccccc23)CC1, the manual score was 0 (inactive).
